Test results as given in PubChem BioAssay (NCATS).
Records with an inconclusive call do not appear. Calls of active or inactive are those of the source. Calls come from the whole dose curve; as a rule, active = well fitted curve in the direction sought with a large enough effect; inconclusive = small, poorly fitted or top-dose-only effect, or another doubt; inactive = no such curve, though single readings can be large; an effect the other way counts as inactive or inconclusive.

How the values were obtained:
[1] = Quantitative High-Throughput drug screen in 47 multiple myeloma cell lines against the NCATS MIPE library collection: KMS11_JCRBsus cell viability assay (AID 1919873); note: nearly all actives have a fitted effect of over 50% in size; note: potency is the fitted concentration of half-maximal effect
Procedure, shortened: (§1)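 Inhibition of viability over 48 h was scored by ATP content (CellTiter-Glo) in 500-cell wells. Zero and full viability were defined by media-only and DMSO-only wells.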

[2] = Quantitative High-Throughput drug screen in 47 multiple myeloma cell lines against the NCATS MIPE library collection: KMS28BM_JCRB cell viability assay (AID 1919874); note: nearly all actives have a fitted effect of over 35% in size; note: potency is the fitted concentration of half-maximal effect
Procedure, shortened: as §1

[3] = biological target: Cytochrome P450 2D6 (Homo sapiens) (UniProt P10635); test: qHTS for inhibitors of CYP2D6 against the NCATS DSHEA and TCM libraries (AID 1919972); note: % is set by controls: 0 for no effect and ±100 for the full control effect
Cytochrome P450 2D6 (Homo sapiens), sequence (P10635 whole entry, looked up): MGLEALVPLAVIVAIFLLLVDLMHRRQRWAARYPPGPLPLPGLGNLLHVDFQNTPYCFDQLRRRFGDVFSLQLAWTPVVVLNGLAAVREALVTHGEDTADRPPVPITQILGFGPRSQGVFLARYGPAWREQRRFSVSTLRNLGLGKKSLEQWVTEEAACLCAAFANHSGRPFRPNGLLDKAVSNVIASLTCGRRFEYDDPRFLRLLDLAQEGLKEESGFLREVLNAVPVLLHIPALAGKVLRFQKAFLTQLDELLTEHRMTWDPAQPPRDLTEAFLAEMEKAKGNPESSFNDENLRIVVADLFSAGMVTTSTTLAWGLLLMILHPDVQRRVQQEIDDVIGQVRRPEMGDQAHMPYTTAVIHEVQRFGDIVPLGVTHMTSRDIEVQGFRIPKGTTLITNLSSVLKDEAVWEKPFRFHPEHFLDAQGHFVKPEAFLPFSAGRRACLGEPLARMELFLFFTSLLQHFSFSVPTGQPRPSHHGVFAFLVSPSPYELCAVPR
Procedure, shortened: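 Luminescent P450-Glo read-out of CYP2D6 turnover of a luciferin substrate after NADPH-driven reaction of 30-45 min at room temperature. Compounds were first preincubated 15 min with enzyme at titrated concentrations; quinidine was the intraplate control.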

[4] = biological target: Cytochrome P450 2C9 (Homo sapiens) (UniProt P11712); test: qHTS for inhibitors of CYP2C9 against the NCATS DSHEA and TCM libraries (AID 1919973);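 note: luminogenic pro-luciferin CYP2C9 substrate turned into luciferin with NADPH regeneration; series mostly up to about 34 µM; % is set by controls: 0 for no effect and ±100 for the full control effect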
Cytochrome P450 2C9 (Homo sapiens), sequence (P11712 whole entry, looked up): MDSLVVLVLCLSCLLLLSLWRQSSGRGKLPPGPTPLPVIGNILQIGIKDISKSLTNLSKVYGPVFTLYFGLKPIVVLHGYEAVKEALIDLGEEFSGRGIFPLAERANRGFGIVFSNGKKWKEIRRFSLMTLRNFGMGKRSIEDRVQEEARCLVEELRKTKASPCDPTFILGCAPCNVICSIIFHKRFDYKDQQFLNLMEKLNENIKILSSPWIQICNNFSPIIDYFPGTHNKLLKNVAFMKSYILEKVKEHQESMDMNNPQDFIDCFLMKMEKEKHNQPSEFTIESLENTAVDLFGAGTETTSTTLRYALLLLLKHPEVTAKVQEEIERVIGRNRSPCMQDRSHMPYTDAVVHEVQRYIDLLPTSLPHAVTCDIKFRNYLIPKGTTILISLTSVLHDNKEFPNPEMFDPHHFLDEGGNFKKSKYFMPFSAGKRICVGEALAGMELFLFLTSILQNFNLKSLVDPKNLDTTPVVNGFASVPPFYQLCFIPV
Procedure, shortened: (§2)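 Luminescent P450-Glo format: compounds preincubated 15 min with enzyme and luciferin substrate, reaction run 30-45 min after NADPH regeneration solution. Intraplate controls: ketoconazole for CYP3A4 and CYP2C19, sulfaphenazole for CYP2C9.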

[5] = biological target: Cytochrome P450 2C19 (Homo sapiens) (UniProt P33261); test: qHTS for inhibitors of CYP2C19 against the NCATS DSHEA and TCM libraries (AID 1919974);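 note: luminescence from luciferin released by CYP2C19 oxidation of a pro-luciferin substrate; % is set by controls: 0 for no effect and ±100 for the full control effect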
Cytochrome P450 2C19 (Homo sapiens), sequence (P33261 whole entry, looked up): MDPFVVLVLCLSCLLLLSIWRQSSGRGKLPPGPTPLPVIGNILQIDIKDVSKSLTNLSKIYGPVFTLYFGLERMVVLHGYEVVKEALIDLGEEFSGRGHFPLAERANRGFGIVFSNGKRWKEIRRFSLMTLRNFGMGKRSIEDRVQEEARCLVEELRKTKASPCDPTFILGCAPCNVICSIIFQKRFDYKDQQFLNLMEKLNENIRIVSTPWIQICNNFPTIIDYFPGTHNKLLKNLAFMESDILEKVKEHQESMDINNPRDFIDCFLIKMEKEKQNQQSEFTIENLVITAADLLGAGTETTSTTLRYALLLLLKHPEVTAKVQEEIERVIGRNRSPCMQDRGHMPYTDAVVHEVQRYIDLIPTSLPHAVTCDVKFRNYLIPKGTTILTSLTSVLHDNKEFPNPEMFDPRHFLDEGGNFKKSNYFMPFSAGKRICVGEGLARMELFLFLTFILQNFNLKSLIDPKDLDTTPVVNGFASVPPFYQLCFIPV
Procedure, shortened: as §2

[6] = biological target: Cytochrome P450 1A2 (Homo sapiens) (UniProt P05177); test: qHTS for inhibitors of CYPIA2 against the NCATS DSHEA and TCM libraries (AID 1919976);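 note: light from luciferin formed by CYP1A2 from a pro-luciferin substrate; series mostly up to about 37 µM; % is set by controls: 0 for no effect and ±100 for the full control effect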
Cytochrome P450 1A2 (Homo sapiens), sequence (P05177 whole entry, looked up): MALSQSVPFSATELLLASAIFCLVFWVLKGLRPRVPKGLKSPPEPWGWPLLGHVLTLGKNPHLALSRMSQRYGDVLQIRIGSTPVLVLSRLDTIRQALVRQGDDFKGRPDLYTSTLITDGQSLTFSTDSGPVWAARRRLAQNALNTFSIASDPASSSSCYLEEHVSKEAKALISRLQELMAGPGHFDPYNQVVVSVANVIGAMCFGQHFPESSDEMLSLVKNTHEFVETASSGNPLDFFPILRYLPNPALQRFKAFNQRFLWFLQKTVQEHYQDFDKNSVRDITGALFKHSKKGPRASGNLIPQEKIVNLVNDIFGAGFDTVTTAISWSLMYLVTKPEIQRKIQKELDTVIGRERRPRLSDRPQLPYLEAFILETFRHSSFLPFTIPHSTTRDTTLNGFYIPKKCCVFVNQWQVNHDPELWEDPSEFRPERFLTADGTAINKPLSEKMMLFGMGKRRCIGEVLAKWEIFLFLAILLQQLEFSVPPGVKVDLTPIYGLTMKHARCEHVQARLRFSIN
Procedure, shortened: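 Human CYP1A2 with pro-luciferin substrate (typically 100 mM KPO4), 15 min preincubation with compound, then 1x NADPH regeneration for 30-45 min at room temperature in the dark. Luciferin quantified by luciferase luminescence; furafylline intraplate control.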

[7] = qHTS Counterscreen for compound interference against the NCATS DSHEA and TCM libraries (AID 1919978); settings: firefly luciferase detection reagent interference, luminescence;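 note: compounds preincubated with 1 µM D-luciferin or buffer before detection reagent; % of control where 0% means no effect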
Procedure, shortened: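 With 1 uM D-luciferin or phosphate buffer only, compounds at final 19.5 nM–39.8 uM were incubated for 15 min at room temperature. Luciferase detection reagent was then added, and luminescence was measured after a further 30 min at room temperature.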

[8] = Dual reporter qHTS for agonist of Pregnane X Receptor (hPXR) against the NCATS DSHEA and TCM libraries: Fluorescence readout (AID 1920058); note: 0% is about no effect
Procedure, shortened: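 hPXR-Luc HepG2 cells, 2000/well in charcoal-stripped serum, attached 5 h, dosed for ~24 h at 37 °C. Fluorescence read is CellTiter-Fluor viability (Ex/Em 405/540 nm); rifampicin positive, tetraoctyl ammonium bromide (92 µM) cytotoxicity controls.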

[9] = biological target: Cytochrome P450 3A4 (Homo sapiens) (UniProt P08684); test: qHTS for inhibitors of CYP3A4 against the NCATS DSHEA and TCM libraries (AID 1919971);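 note: % is set by controls: 0 for no effect and ±100 for the full control effect; inhibition lowers luminescence from luciferin made by CYP3A4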
Cytochrome P450 3A4 (Homo sapiens), sequence (P08684 whole entry, looked up): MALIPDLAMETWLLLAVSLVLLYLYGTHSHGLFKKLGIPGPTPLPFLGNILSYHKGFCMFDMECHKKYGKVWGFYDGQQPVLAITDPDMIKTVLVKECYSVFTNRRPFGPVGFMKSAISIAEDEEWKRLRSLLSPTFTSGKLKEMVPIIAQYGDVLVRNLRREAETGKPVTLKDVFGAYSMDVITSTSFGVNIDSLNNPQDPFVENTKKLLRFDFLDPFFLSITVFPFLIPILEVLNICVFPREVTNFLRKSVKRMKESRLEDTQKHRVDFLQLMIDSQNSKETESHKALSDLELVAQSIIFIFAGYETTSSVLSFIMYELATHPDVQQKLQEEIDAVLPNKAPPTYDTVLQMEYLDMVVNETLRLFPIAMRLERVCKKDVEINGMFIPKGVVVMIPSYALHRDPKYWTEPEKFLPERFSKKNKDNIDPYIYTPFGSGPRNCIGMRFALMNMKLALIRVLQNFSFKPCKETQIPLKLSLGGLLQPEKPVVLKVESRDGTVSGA
Procedure, shortened: as §2

[10] = KB-3-1 P-gp reporter qHTS against the NCATS DSHEA and TCM libraries (AID 1919975); note: 0% is about no effect
Procedure, shortened: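 Cell viability by CellTiter-Glo luminescence following ~72 h compound exposure (concentration-response). Uses parental, non-P-gp-overexpressing KB-3-1 line, 500 cells/well in DMEM/10% FBS, attached ~4 h before dosing.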

CC(C)[C@H](CO)Nc1nc(Nc2cccc(Cl)c2)c2ncn(C(C)C)c2n1
active: Potency [1] 11.8 µM | Potency [2] 18.7 µM

CCOC(=O)N1CCN([N+]([O-])=NOc2ccc([N+](=O)[O-])cc2[N+](=O)[O-])CC1
active: Potency [1] 0.332 µM | Potency [2] 0.833 µM

C=C(C)[C@@H]1CC[C@]2(C(=O)O)CC[C@]3(C)[C@H](CC[C@@H]4[C@@]5(C)CC[C@H](O)C(C)(C)[C@@H]5CC[C@]43C)[C@@H]12
inactive: Potency [1] | Potency [2] | outcome [3] | Potency [4] | outcome [5] | Potency [6] | max response [7] 1.9% | outcome [8]

C[C@@]12C[C@@]3(O)O[C@@H](O1)[C@]1(COC(=O)c4ccccc4)[C@@H]3C[C@@]12O[C@@H]1O[C@H](CO)[C@@H](O)[C@H](O)[C@@H]1O
inactive: Potency [9] | outcome [5] | outcome [10] | Potency [6] | max response [7] 0.508% | outcome [8]
